Results on 94 compounds are retold here after PubChem BioAssay AID485272 (The Scripps Research Institute Molecular Screening Center, 2010).

Each structure is given as a SMILES string. Screen size: about 330,000 compounds; about 1,300 (0.39%) were called active.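 How the source made its calls: active means percent inhibition above a cutoff equal to the mean of all tested compounds plus 3 SD (cut at about 15% in these data); inactive means the rest.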 What follows is part of a selection rich in actives, with near analogues and random picks from the rest.

Protein-arginine deiminase type-4 (Homo sapiens), sequence (Q9UM07 whole entry, looked up): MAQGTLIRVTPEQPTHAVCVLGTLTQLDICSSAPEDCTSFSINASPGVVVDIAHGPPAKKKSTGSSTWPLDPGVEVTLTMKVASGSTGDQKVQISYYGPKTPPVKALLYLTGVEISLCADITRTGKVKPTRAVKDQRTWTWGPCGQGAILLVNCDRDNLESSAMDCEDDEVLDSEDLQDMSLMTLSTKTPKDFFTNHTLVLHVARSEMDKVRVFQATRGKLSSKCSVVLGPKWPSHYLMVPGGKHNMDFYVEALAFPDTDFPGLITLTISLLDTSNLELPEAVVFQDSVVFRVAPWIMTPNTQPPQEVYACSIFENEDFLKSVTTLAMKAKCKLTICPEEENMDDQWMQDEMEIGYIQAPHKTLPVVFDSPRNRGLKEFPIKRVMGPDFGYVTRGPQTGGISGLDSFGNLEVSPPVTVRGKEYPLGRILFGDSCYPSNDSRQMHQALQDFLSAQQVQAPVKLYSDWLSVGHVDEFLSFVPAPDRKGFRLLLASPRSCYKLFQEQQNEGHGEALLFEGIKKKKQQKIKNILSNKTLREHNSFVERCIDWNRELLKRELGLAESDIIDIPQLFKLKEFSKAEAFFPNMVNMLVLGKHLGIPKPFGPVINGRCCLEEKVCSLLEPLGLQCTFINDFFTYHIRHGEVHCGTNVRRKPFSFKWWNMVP

This assay has as its target Protein-arginine deiminase type-4 (Homo sapiens) (UniProt Q9UM07). In words: protein arginine deiminase 4 enzyme blockade – biochemical, fluorescence polarization, 1536-well format, primary screen (AID 485272).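 Further: 0% = PAD4 with RCA probe and DMSO and 100% = probe without PAD4.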 Particulars: recombinant PAD4, RCA probe fluorescence polarization; at 6.36 µM; stronger effect = higher value. For orientation: Polarisation of emitted light reports the rotation of a fluorescent probe.
Turning to `COC(=O)c1cc2c(N)c(C(=O)c3ccc(Cl)cc3)sc2nc1C(OC)OC`, the inhibition was 0.06% (inactive).

On to `Cc1ccc(C)c(S(=O)(=O)N2CCCOC2CNC(=O)C(=O)NC2CCCCC2)c1` (centres undefined), for which the inhibition is -5.07% (inactive).

For `COc1ccc(-c2cn3ccc(C)cc3n2)cc1`, the inhibition is -3.72% (inactive).

As for `COc1ccc(C(=O)NCc2ccccc2C)cc1S(=O)(=O)NC1CCCC1`, the inhibition is 1.48% (inactive).

On to `Cc1cc(C)c2c(Cn3ccnc3)cc(=O)oc2c1`, for which the inhibition was -4.75% (inactive).

For the compound `CN1C(=O)c2cccc3c(N)ccc(c23)C1=O`, the inhibition is 24% (active).

In the case of `Cc1cc(NS(=O)(=O)c2ccc(NC(=S)NC(=O)c3ccc(F)cc3Cl)cc2)no1`, the inhibition was -2.99% (inactive).

In the case of `O=C(NCCc1ccccc1Cl)C1CCC(=O)N(CCCc2ccccc2)C1` (centres undefined), the inhibition was 1.05% (inactive).

In the case of `COCCNC(=O)Nc1ccc2nc(-c3ccco3)c(-c3ccco3)nc2c1`, the inhibition was 22% (active).

Regarding `Cc1c(C2=CCN(S(=O)(=O)c3ccc(Cl)cc3)CC2)c2ccccc2n1C`, the inhibition was -48.2% (inactive).

In the case of `Cc1cc(O)ccc1-c1cnc2ccccc2n1`, the inhibition is 28.5% (active).

In the case of `CNC(=S)NNC(=O)c1oc2nc(-c3ccccc3)cc(-c3ccco3)c2c1N`, the inhibition is 19.9% (active).

For the compound `C=CCN(C(=O)Nc1ccc2oc(C)nc2c1)c1ccccc1`, the inhibition is 39.8% (active).

For `O=C(Nc1ccccc1Cl)/C(Cl)=C(\Cl)S(=O)c1ccccc1` (centres undefined), the inhibition was 16.5% (active).

As to `O=C(COc1cccnc1[N+](=O)[O-])Nc1ccc(Cl)cc1F`, the inhibition was -3.69% (inactive).

Consider `Cc1cc(C)n(-c2nnc(C)n2NC(=O)c2cccc(Cl)c2)n1`, for which the inhibition was -3.56% (inactive).

Regarding `Cc1ccc(C(NC(=O)N2CCCC2)C(Cl)(Cl)Cl)cc1F` (centres undefined), the inhibition is 0.88% (inactive).

Regarding `c1ccc2c(c1)OCCOCCOCCO2`, the inhibition is 0.83% (inactive).

Turning to `CCOc1ccc(S(=O)(=O)n2ccnc2)c2ccccc12`, the inhibition was 3.78% (inactive).

As to `Oc1ccc2ccccc2c1N=Nc1nccs1`, the inhibition is 2.91% (inactive).

Take `C=CCN(C(=O)Nc1ccc2c(c1)nc(C)n2C)c1ccccc1`: the inhibition is 2.79% (inactive).

In the case of `O=C(c1ccc(F)c(S(=O)(=O)N2CCOCC2)c1)N(CCc1ccccc1)Cc1ccccc1`, the inhibition was -3.27% (inactive).

For `CN(C)N1C(N)=C(C#N)C(c2ccc(Br)cc2)C2=C1CCCC2=O` (centres undefined), the inhibition is -7.04% (inactive).

Consider `CNC(=S)NNC(=O)c1cccn(Cc2ccccc2)c1=O`, for which the inhibition is -2.2% (inactive).

Consider `Cc1nc(N2CCCC2C(=O)O)c2oc3ccccc3c2n1` (centres undefined), for which the inhibition was -1.75% (inactive).

Consider `O=C(NC(=S)Nc1ccc(Cl)cc1Cl)C1CC1`, for which the inhibition is 1.69% (inactive).

Turning to `CCN1CC=C2C(C#N)=C(N)C(C#N)(C#N)[C@H](c3ccoc3)[C@H]2C1`, the inhibition is 30.4% (active).

Take `CC(C)n1cnc2c(NCc3ccccc3)cc(N[C@@H](CO)Cc3ccccc3)cc21`: the inhibition is 32.9% (active).

As for `COc1cc(OC)c(C(=O)Nc2ccc(N(C)C)cc2)cc1OC`, the inhibition is -1.49% (inactive).

`COc1ccc(-c2nc(CS(=O)CC(=O)NCc3ccccc3)c(C)o2)cc1OC` (centres undefined): the inhibition is 6.4% (inactive).

`COc1ccc(NC(=O)c2ccccc2[N+](=O)[O-])cc1OC`: the inhibition is 0.28% (inactive).

With `Cc1nn(C)c(C)c1NS(=O)(=O)c1ccc(OC(F)(F)F)cc1`, the inhibition is -4.79% (inactive).

Take `CC(C)(C)NC(=O)NC(=O)COC(=O)CCC1CCCCC1`: the inhibition was 41.1% (active).

For `CCCCNC(=S)NNC(=O)c1cc(C)on1`, the inhibition was -2.6% (inactive).

As for `CN1CCN(S(=O)(=O)c2ccc(NC(=O)C3CCCO3)cc2)CC1` (centres undefined), the inhibition is 2.71% (inactive).

For `COC(=O)c1ccc(C)c(NC(=O)Cn2c(C)csc2=O)c1`, the inhibition is 2.97% (inactive).

For the compound `Cc1ccc(/C=C2\CCn3c2nc2cc(C(=O)O)ccc2c3=O)c(C)c1`, the inhibition is -1.1% (inactive).

As for `Cc1c2cnn(CC(=O)NCc3ccccn3)c(=O)c2c(C)n1Cc1ccc(Cl)cc1`, the inhibition is 1.37% (inactive).

`COc1ccccc1CNC(=O)C1CCN(c2nc3ccccc3o2)CC1`: the inhibition is 23% (active).

As for `Cc1ccc(S(=O)(=O)NC(=O)COc2ccccc2C)cc1`, the inhibition was -0.01% (inactive).

Turning to `O=C(NC1CCCCC1)c1ccc(-c2ccc(Cl)cc2)o1`, the inhibition was 0.31% (inactive).

On to `CCOC(=O)c1csc(NC(=O)c2ccc(S(=O)(=O)N3CCCC3)cc2)n1`, for which the inhibition was -3.23% (inactive).

As for `CC1(OC(=O)CCc2ccccc2)C(=O)C=C2C=C(c3ccc(C#N)cc3)N(CCc3ccccn3)C=C2C1=O` (centres undefined), the inhibition is -12.6% (inactive).

`CC1CN(c2nc(-c3ccccc3)nnc2-c2ccccc2)CC(C)O1` (centres undefined): the inhibition was -2.42% (inactive).

For the compound `O=C(NCCc1ccc(F)cc1)c1n[nH]c2ccccc12`, the inhibition is -0.12% (inactive).

Consider `Cc1cc(C(=O)CSc2nc(N)cc(=O)[nH]2)c(C)n1CCc1ccc(Cl)cc1`, for which the inhibition is 23.8% (active).

With `COC(=O)CCCC1=CC2=CC(=O)C(C)(OC(=O)c3cccs3)C(=O)C2=CN1c1cccc(C#N)c1` (centres undefined), the inhibition was 4.64% (inactive).

In the case of `CCCN1CC=C2C(C#N)=C(N)C(C#N)(C#N)C(c3cc(OC)ccc3OC)C2C1` (centres undefined), the inhibition is -2.45% (inactive).

Turning to `COc1cccc(N2CC(NS(=O)(=O)c3cccs3)CC2=O)c1` (centres undefined), the inhibition is -3.8% (inactive).

On to `CN(C(=O)CN1C(=O)S/C(=C\c2ccccc2F)C1=O)C1CCS(=O)(=O)C1` (centres undefined), for which the inhibition is 3.56% (inactive).

For `CCOC(=O)Cn1nnnc1C`, the inhibition is -0.83% (inactive).

Regarding `COc1ccc2cc(C(=O)NCC3CCCO3)[nH]c2c1` (centres undefined), the inhibition is -4.37% (inactive).

With `CCOc1ccc(C(c2c(C)[nH][nH]c2=O)c2c(C)[nH][nH]c2=O)cc1OCC`, the inhibition is -2.1% (inactive).

Turning to `COc1ccc(/C=C(\NC(=O)c2ccc(OCC(C)C)cc2)C(=O)OCc2ccco2)cc1`, the inhibition is 1.51% (inactive).

For the compound `O=c1c(F)cn(C2CCCO2)c(=O)n1Cc1ccccc1Cl` (centres undefined), the inhibition is -4.61% (inactive).

On to `Nc1cc(N)nc(SCc2cccc(F)c2)n1`, for which the inhibition is -6.07% (inactive).

Turning to `O=C(O)C1=NN(c2c(F)c(F)cc(F)c2F)C(=O)CC1`, the inhibition was 0.4% (inactive).

For `O=C1c2oc3ccc(Br)cc3c(=O)c2C(c2cccc(F)c2)N1CCO` (centres undefined), the inhibition was -4.97% (inactive).

On to `CCOc1ccc(N=C2NC(=O)S/C2=C\c2ccc(O)cc2)cc1`, for which the inhibition was -1.95% (inactive).

Take `O=S(=O)(Nc1ccc(O)c2ccccc12)c1ccc(OC(F)(F)F)cc1`: the inhibition is 20.5% (active).

Take `CC(=O)c1c(C)[nH]c(C(=O)COC(=O)CCOc2ccc(C)cc2)c1C`: the inhibition was -5.3% (inactive).

`CCCCCNC(=O)Cc1ccc(OC)cc1`: the inhibition is 1.91% (inactive).

On to `CCCC1=Nc2cc(C(=O)NCc3ccco3)ccc2Sc2ccccc21`, for which the inhibition is -2.78% (inactive).

Turning to `O=C(N1CCOCC1)N(Cc1ccccc1)c1ccccn1`, the inhibition is -6.6% (inactive).

Consider `COc1cccc(-c2nc(CS(=O)CC(=O)NCc3ccc(F)cc3)c(C)o2)c1` (centres undefined), for which the inhibition was 0.77% (inactive).

Turning to `COC(=O)CCCC1=CC2=CC(=O)C(C)(OC(=O)c3cccs3)C(=O)C2=CN1CC(C)C` (centres undefined), the inhibition was -1.01% (inactive).

Consider `Cc1ccc(-c2nn(-c3ccccc3)cc2/C=C2\SC(=S)N(CCCCCC(=O)O)C2=O)o1`, for which the inhibition is -0.43% (inactive).

In the case of `CCOc1ccc(Br)cc1S(=O)(=O)Nc1ccc(C(=O)OC(C)C(=O)N(C)c2ccccc2)cc1` (centres undefined), the inhibition is 2.93% (inactive).

Consider `CCOc1ccc(C2NC(=S)NC3=C2CCc2ccccc23)cc1` (centres undefined), for which the inhibition was -0.5% (inactive).

For `CCOC(=O)c1c(N)nn(C(=O)c2ccccc2)c1-c1ccccc1`, the inhibition was -9.18% (inactive).

Turning to `CCC(CO)Oc1cc(NCc2ccccc2)c2ncn(C3CCCC3)c2c1` (centres undefined), the inhibition was -6.94% (inactive).

With `O=C(NC(=S)Nc1cc(C(F)(F)F)ccc1N1CCOCC1)c1ccc(-c2cccc(Cl)c2)o1`, the inhibition is -0.46% (inactive).

Regarding `COc1ccc(N2CCN(C3CC(=O)N(c4ccc5c(c4)OCCO5)C3=O)CC2)cc1` (centres undefined), the inhibition is -4.31% (inactive).

Turning to `NNC(=O)c1oc2nc(-c3ccccc3)cc(-c3ccco3)c2c1N`, the inhibition is -6.02% (inactive).

Turning to `Cc1nn(C)cc1C(=O)c1ccccc1`, the inhibition is -3.44% (inactive).

`CC(=O)NS(=O)(=O)c1ccc(N/C(N)=N/c2nc(C)cc(C)n2)cc1`: the inhibition is -0.78% (inactive).

Consider `O=C(NCCSCc1ccccc1)c1ccc(Cl)c(S(=O)(=O)N2CCOCC2)c1`, for which the inhibition is 1.45% (inactive).

Take `Cc1nc(C)c(C(=O)Nc2ccc(C)c(F)c2)o1`: the inhibition is -0.93% (inactive).

Regarding `Cc1ccc(NC(=O)Nc2ccc3oc(C)nc3c2)cc1`, the inhibition is -0.57% (inactive).

Consider `CSc1ccc(/C=C2\NC(=O)NC2=O)cc1`, for which the inhibition is -0.37% (inactive).

For `c1ccc2c(C[n+]3csc4ccccc43)cccc2c1`, the inhibition is 58.5% (active).

For `CCc1ccc(OC(C)C(=O)Nc2ccc(S(=O)(=O)Nc3cc(C)on3)cc2)cc1` (centres undefined), the inhibition was -0.06% (inactive).

For `O=C1Nc2ccccc2C12Nc1ccccc1S2` (centres undefined), the inhibition was 21.3% (active).

For `Oc1c(C=Nc2cccc3nsnc23)ccc2ccccc12`, the inhibition is 39.1% (active).

Consider `COc1ccc(CCNS(=O)(=O)c2ccc(Cl)s2)cc1OC`, for which the inhibition was -2.69% (inactive).

Consider `Cc1[nH]nc(-c2ccc(OCc3cnn(-c4ccccc4)c3)cc2O)c1Oc1ccc(Cl)cc1`, for which the inhibition is -2.55% (inactive).

Regarding `CC[N+](C)(CC)CCC[n+]1c(-c2ccccc2)c2cc(N)ccc2c2ccc(N)cc21`, the inhibition was 62.4% (active).

Consider `CCc1ccc2c(c1)C1(NN=C(c3ccccc3)S1)C(=O)N2` (centres undefined), for which the inhibition is -9.11% (inactive).

Turning to `O=C(O)c1ccc(COc2c(F)c(F)cc(F)c2F)o1`, the inhibition is -4.92% (inactive).

Consider `Cc1nn(-c2ccccc2)c(C)c1NC(=O)COC(=O)c1cc(Cl)ccc1O`, for which the inhibition is 2.71% (inactive).

Take `Cc1nn(C)cc1N1C(=O)c2cccc3c(N)ccc(c23)C1=O`: the inhibition was 26.9% (active).

For `COCCN1C=C2C(=O)C(C)(OC(=O)C3CCCC3)C(=O)C=C2C=C1c1ccsc1` (centres undefined), the inhibition was 17.8% (active).

As to `CCCCNC(=O)C1(c2ccc(OC)cc2)CCOCC1`, the inhibition is 26.1% (active).

As to `CC(NC(=O)c1ccc(Cl)cc1)C(=O)N1CCCCC1` (centres undefined), the inhibition is -2.13% (inactive).

The inhibition is the change of the read-out against control, counted positive when it falls.
